Screening data from PubChem BioAssay.
FBW7 act: FBW7 E3 ligase activators, primary screen, biochemical, AlphaScreen, human; F-box/WD repeat-containing protein 7 (Homo sapiens), Q969H0; AlphaScreen FBW7–phospho-cyclin E peptide binding, activator screen; normalized activity (activation), % at 26.1 µM; actives 0.13% (n = 650,000); AID 1259310, 2017; in the data active = normalized activity above about 1.9%;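 also: purified mutant Fbw7 with reduced substrate affinity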
TEAD-YAP inh: TEAD-YAP interaction inhibition, primary screen, TEAD-YAP interaction inhibitor project, luminescence, HEK-TIYL cells; TEAD-Gal4/YAP UAS-luciferase luminescence; inhibition, % at 9.12 µM; actives 1.4% (n = 640,000); AID 1259422, 2018; in the data active = inhibition above about 32%;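 also: 0% = median of test compound wells and 100% = reference inhibitor wells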
GPR151 activ: activators of human GPR151, primary screen, cell-based, PathHunter beta-arrestin, luminescence. PathHunter beta-arrestin GPR151 cells. actives 1% (n = 650,000). activation, % at 11.2 µM. AID 1508602, 2020. G-protein coupled receptor 151 (Homo sapiens), Q8TDV0; in the data active = activation above about 4.9%;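 also: 0% = median of compound wells and 100% = cells with positive control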
MITF primary: MITF inhibitors, primary screen, biochemical, AlphaScreen, human; actives 0.91% (n = 650,000); AID 1259374, 2018; inhibition, % at 2.6 µM; Microphthalmia-associated transcription factor (Homo sapiens), O75030; AlphaScreen MITF homodimerization, bead proximity signal; in the data active = inhibition above about 50%;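 also: 0% = vehicle wells with protein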
Target sequence (O75030 whole entry, looked up): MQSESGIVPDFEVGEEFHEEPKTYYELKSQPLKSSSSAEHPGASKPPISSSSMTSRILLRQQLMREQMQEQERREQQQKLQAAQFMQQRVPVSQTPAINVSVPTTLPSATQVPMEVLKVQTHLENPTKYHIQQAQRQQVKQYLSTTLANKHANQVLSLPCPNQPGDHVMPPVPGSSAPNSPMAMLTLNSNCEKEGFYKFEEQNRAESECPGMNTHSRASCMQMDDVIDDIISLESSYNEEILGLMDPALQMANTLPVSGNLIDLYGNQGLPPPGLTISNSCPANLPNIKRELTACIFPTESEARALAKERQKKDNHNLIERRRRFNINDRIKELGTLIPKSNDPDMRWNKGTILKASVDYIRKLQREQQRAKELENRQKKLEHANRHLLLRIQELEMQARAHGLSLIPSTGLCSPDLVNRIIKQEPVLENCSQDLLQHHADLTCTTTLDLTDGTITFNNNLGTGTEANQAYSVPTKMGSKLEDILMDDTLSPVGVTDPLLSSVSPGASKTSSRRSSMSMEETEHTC
MITF inh conf: MITF inhibitors, retest of hits, confirmation, biochemical, AlphaScreen, triplicate | AlphaScreen MITF homodimerization, biotin/His-MITF beads | AID 1259372, 2018 | actives 16% (n = 4,700) | shares compounds with MITF primary | inhibition, % at 2.6 µM;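 active = inhibition above a cutoff derived from the DMSO control wells, cut at about 28% in these data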;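 also: 0% = MITF dimer wells with DMSO only; inhibitors lower the bead chemiluminescence by keeping MITF from dimerizing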
AS interf ctr: AlphaScreen optical interference compounds, counter-screen for MITF inhibitor project, biochemical, triplicate; shares compounds with MITF primary; LysRS AlphaScreen counterscreen, signal interference; inhibition, % at 2.6 µM; actives 7.6% (n = 4,700);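 active = inhibition above a cutoff derived from the DMSO control wells, cut at about 30% in these data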
GPR151 conf act: GPR151 activators, triplicate retest, confirmation, cell-based, PathHunter beta-arrestin, luminescence. 6,700 tested, under 10 active. GPR151 PathHunter beta-arrestin cells, 90 min; % of EA-reagent control over plate median. activation, % at 11.2 µM. shares compounds with GPR151 activ;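 active = mean percent activation across replicates above the confirmation screen cutoff of 4.91%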
GPR119 counter: GPR119 activators in beta-arrestin cells, counter-screen for GPR151 activator project, cell-based, PathHunter beta-arrestin, luminescence, triplicate | shares compounds with GPR151 activ | 90 min; 0 = compound-well median, 100 = enzyme-acceptor control | activation, % at 11.2 µM | actives 0.3% (n = 6,700) | AID 1508611, 2020;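 active = mean percent activation in the counterscreen above 29.09%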;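 also: counterscreen on off-target GPR119 to flag nonselective hits from the GPR151 activator screen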
Numbers without * were called inactive; x = no result shown; ! = not active in a repeat. Rows were chosen to be rich in hits. Some 3.5% of all compounds tested hit in one or more screens of this group.

SMILES	FBW7 act	TEAD-YAP inh	GPR151 activ	MITF primary	GPR151 conf act	GPR119 counter	others
CCN1CCN(Cc2ccccc2Br)CC1	-0.2	1.8	-1.1	-6.2	x	x
CCOC(=O)C1=C(C)OC(N)=C(C(=O)OCC)C12C(=O)N(CC(N)=O)c1ccccc12 (stereo not drawn)	0.0	10.9	9.6*	2.2	0.1	-5.1
O=C1C=C2C=C[C@H]3C[C@]2(O1)[C@@H]1CCCCN13	0.0	-2.8	9.6*!	23.0	-0.8	-12.3
C=CCc1cc(OC)c2c(c1OC)OCO2	0.0	2.4	10.6*	5.1	-1.2	-4.3
CCOC(=O)c1c(CN2CCN(c3ccccc3C)CC2)n(Cc2ccccc2)c2cc(Br)c(O)cc12	-0.1	0.6	-0.3	8.9	x	x
O=c1c2ccccc2nc(/C=C/c2ccco2)n1-c1ccc(O)cc1	-0.2	10.6	5.1*	13.4	2.5	9.7
CCN1CCN(Cc2ccccc2Cl)CC1	-0.1	10.0	-0.4	-10.8	x	x
O=C(O)c1c2c(nc3ccccc13)CCNC2	0.0	-9.4	6.9*	-2.4	1.2	7.8
C[C@]12CC[C@H](O)C[C@H]1CC[C@@H]1[C@@H]2CC[C@]2(C)[C@@H](C3=CC(=O)OC3)CC[C@]12O	0.1	x	0.7	2.7	x	x
O=c1[nH]c(=S)n(Cc2ccco2)c(O)c1C=NCc1cccs1	0.1	-2.6	0.1	19.3	x	x
CC(C(=O)N1CCC2(CC1)OCCO2)C1Sc2ccccc2NC1=O (stereo not drawn)	0.0	-5.7	9.2*	-8.0	0.5	-7.7
CN1C2CCC1CC(OC(=O)CNCc1cccs1)C2 (stereo not drawn)	0.0	-0.3	7.3*	51.5*	0.5	4.9	MITF inh conf=7.1;AS interf ctr=13.6
CC1CCCC(N2CCN(C(=O)COc3ccccc3)CC2)C1 (stereo not drawn)	-0.1	3.1	0.2	25.1	x	x
Clc1ccc(CCNCc2ccccn2)c(Cl)c1	0.0	-5.0	-1.1	33.0	x	x
CN1CCN(Cc2ccccc2Br)CC1	0.3	-0.1	5.1*	49.8	-0.3	2.5
CC(C)CCn1c(=O)c(C(=O)NC23CC4CC(CC(C4)C2)C3)c(O)c2ccccc21	0.4	2.2	-1.2	15.4	x	x
Cc1nn(Cc2ccccc2)c(Cl)c1C(=O)NC1CCCCCC1	x	x	7.4*	x	-0.8	-10.0
CCN1CCN(Cc2ccc(OC)cc2OC)CC1	-0.1	-5.2	0.0	5.8	x	x
CCOC(=O)CCCn1c(C(=O)OCC)c(C=O)c2ccccc21	0.0	0.0	6.3*	-10.7	0.2	12.7
Oc1cc(Br)c(Br)cc1O	-0.1	1.5	1.3	4.1	x	x
CCN1CCN(Cc2ccc([N+](=O)[O-])cc2)CC1	0.0	9.7	10.1*	-4.9	-0.6	11.7
N=C1c2ccccc2CN1c1cccc2ccccc12	-0.2	-7.3	0.2	-9.7	x	x
COc1cc(N2CCOCC2)ccc1C=C1C(=O)NC(=O)NC1=O	-0.7	4.2	8.0*	4.6	0.0	-3.6
COc1ccc(F)cc1C(=O)C1CCCN(CCO)C1 (stereo not drawn)	0.0	-3.6	8.3*	-4.7	-0.1	-12.1
COc1ccc(CCNCc2cc(OC)c(OC)c(OC)c2)cc1OC	0.2	13.3	-1.1	40.6	x	x
SMILES	FBW7 act	TEAD-YAP inh	GPR151 activ	MITF primary	GPR151 conf act	GPR119 counter	others
Cc1ccc(C2=NCC(=O)N(CC#N)c3sccc32)cc1	0.0	-27.3	-0.6	16.2	x	x
CCn1c(O)c(C=NCCc2c[nH]c3ccccc23)c(=O)[nH]c1=O	-0.1	4.0	5.4*	3.8	0.4	-4.8
CN1CCN(C(=O)C(O)(c2ccccc2)c2ccccc2)CC1	0.1	-5.2	10.9*	-4.3	0.0	1.1
COc1cccc(CCNCc2cc(OC)c(OC)cc2[N+](=O)[O-])c1	0.0	5.6	8.4*	25.4	-0.3	-5.9
COc1cc(Br)c(CN2CCN(C)CC2)cc1OC	-0.1	3.4	-0.7	9.7	x	x
C=CCN(CC#CCOc1ccccc1OC)CC=C	0.1	-11.3	10.6*	60.4*	0.0	-3.8	MITF inh conf=7.1;AS interf ctr=12.3
COc1cc(CN2CCNCC2)cc2c1OCO2	0.0	-4.2	0.6	-0.4	x	x
CCOC(=O)C1=C(C)OC(N)=C(C#N)C12C(=O)N1c3c(cc(CC)cc32)C(C)CC1(C)C (stereo not drawn)	0.0	4.0	9.0*	10.8	-0.5	-7.6
CCOc1ccc(-n2c(C)nc3ccccc3c2=O)cc1	-0.1	0.5	1.8	1.4	x	x
COc1ccc(CN2CCN(c3ccccc3)CC2)c(OC)c1C	-0.3	10.8	0.1	15.3	x	x
Cc1[nH]c2c(Cl)ccc(Cl)c2c1CCN	0.0	-1.0	6.8*	0.4	0.4	1.3
CC(C)(C)NC(=O)CN1C2CCC1CC(O)(c1ccc(F)cc1)C2 (stereo not drawn)	0.0	-1.1	1.0	-5.3	x	x
O=C(COc1ccccc1)N1CCN(Cc2cccc(F)c2)CC1	0.1	9.5	-0.9	44.9	x	x
CC(C#N)CN1CC2(C)CC1CC(C)(C)C2 (stereo not drawn)	0.1	-1.1	-0.3	38.5	x	x
CC12CC[C@H](O)CC1=CC[C@@H]1[C@@H]2CCC2(C)[C@H]1CC[C@]2(C)O (stereo partly drawn)	0.3	-7.8	-2.1	-10.5	x	x
CCCCC/C=C\C/C=C\C/C=C\C/C=C\CCCC(=O)NCCO	x	x	7.1*	9.9	0.0	-8.4
COc1cc(CN2CCN(Cc3ccccc3)CC2)ccc1O	-0.1	0.3	-2.2	41.0	x	x
O=c1c2ccccc2nc(/C=C/c2ccc3c(c2)OCO3)n1-c1ccccc1O	0.0	-6.1	8.9*	11.2	0.5	-5.4
C=C(C)[C@H]1CN[C@H](C(=O)O)[C@H]1CC(=O)O	0.3	-2.6	7.6*!	-3.3	-0.4	-0.9
CCCCOC(=O)c1ccccc1C(=O)OCCCC	0.1	0.1	5.9*!	-15.4	1.4	2.3
CC[C@@H]1C(=O)OC[C@@H]1Cc1cncn1C	-0.1	1.8	9.6*!	-6.5	0.4	-6.2
CCOC(=O)c1c(CN2CCCCC2)n(Cc2ccccc2)c2cc(Br)c(O)cc12	0.0	-7.8	5.0*	-6.4	1.3	14.8
Cc1ccccc1CN1CCN(c2ccc(Cl)cc2)CC1	-0.1	-2.0	-0.2	-4.7	x	x
